40 compounds from PubChem BioAssay (NCI) can be followed below.

About 83,000 compounds went through this panel and 20% of them were active in at least one assay; those are over-represented in the sample as a whole.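 Values shown are percent growth following 48 h exposure of cells in 96-well plates to a single concentration of compound; below 10 was considered active.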 Unmarked numbers belong to inactive results. The source made the active and inactive calls.

In this test the test system is MCF7 breast. Nature of the test: NCI-60 one-dose screen, 48 h (100 = growth as untreated, 0 = no growth, -100 = all killed). Particulars: 10 µM unless noted.
Take `Nc1cc(C(=O)N/N=C\c2ccc(OC(F)F)c(OC3CCCC3)c2)nn1CC(O)c1ccccc1` (stereo not given): the growth was 89%.

On to `Clc1ccc2[nH]cc(-c3nn4cc(-c5ccncc5)nc4s3)c2c1`, for which the growth was 24.2%.

Consider `CN1CC[C@@H]2[C@@]3(C)CC[C@H](O)C(C)(C)[C@@H]3CC[C@@]2(C)[C@]2(C)CC[C@@]3(CO)CCC(C)(C)C[C@@H]3C12` (stereo not given in full), for which the growth was 77%.

Turning to `Brc1cc(-c2cc(-c3ccc4c(c3)OCCO4)[nH]n2)cs1`, the growth was 14.7%.

For the compound `NS(=O)(=O)c1ccc(Nc2nc(Nc3ccccc3)nc(N3N=C(c4ccc(Cl)cc4)CC3c3ccc(Cl)cc3)n2)cc1` (stereo not given), the growth was 12.8%.

In the case of `O=C(N/N=C\c1ccc([N+](=O)[O-])cc1)c1ccc2nc(-c3ccc(Br)cc3)[nH]c2c1`, the growth is -4.44% (active).

Turning to `O=C(/C=C/c1cccc(C(F)(F)F)c1)Nc1cccc(C(F)(F)F)c1`, the growth is 30.9%.

`Brc1cccc(-c2cc(-c3ccc4c(c3)OC=CO4)[nH]n2)c1`: the growth was 10.1%.

As for `CCc1cc2c(cc1Cl)nc1c(=O)[nH]c(=O)nc-1n2CCOCC(C)C`, the growth was 39.5%.

With `CCCCSC1=C(Cl)CN(c2ccccc2)C1=O`, the growth was 51.5%.

As to `Brc1ccc(-c2cc(-c3ccc4c(c3)OC=CO4)n[nH]2)s1`, the growth was 20.7%.

In the case of `O=c1c2cc(-c3ccc(F)cc3F)ccc2n(Nc2ccccc2)c(=O)n1-c1cccc(C(F)(F)F)c1`, the growth is 4.02% (active).

Consider `CN1CCN(CCCCCC(=O)Nc2nc(-c3cccc(NS(=O)(=O)c4cccc5c(N(C)C)cccc45)c3)cs2)CC1`, for which the growth is 14.8%.

Turning to `CCCCc1nc2c(N)nc3ccccc3c2n1Cc1cccc(CN)c1`, the growth is 24.8%.

With `CCCCCCCCCCCC(=O)NC(C)(C)C(=O)N1CCCC1C(=O)NC(C)(C)C(=O)NC(C)(C)C(=O)N1CCCC1C(=O)NC(C)(C)C(=O)NC(C)(C)C(=O)N1CCCC1C(=O)NC(C)C(=O)NCCC(=O)NC(C)C(=O)NC(C)(C)C(=O)NC(C)(C)C(=O)NC(C)(C)C(=O)NCCC(=O)NC(C)(C)C(=O)NC(C)(C)C(=O)NC(C)(C)C(=O)NC(C)C(=O)NCCC(=O)O` (stereo not given), the growth was -81.5% (active).

Regarding `NS(=O)(=O)c1ccc(Nc2nc(N/N=C/c3ccc4c(c3)OCO4)nc(Nc3ccccc3)n2)cc1`, the growth is 18.7%.

Take `O=[N+]([O-])c1ccc(NC(=S)NNC(=S)Nc2ccc(Br)cc2)cc1`: the growth is 70.1%.

In the case of `Cc1cc(=O)[nH]c(O)c1C#N`, the growth was 99.9%.

As for `Cc1ccc(OCc2occc2C(=O)N2CCOCC2)cc1`, the growth is 85.6%.

`O=C1C(SCc2ccccc2)=C(Cl)CN1c1ccccc1`: the growth is 40.6%.

Consider `COc1ccc(C2C(C#N)=C(/N=C/c3ccc(Cl)cc3)Oc3c2sc2c(C)cccc32)cc1` (stereo not given), for which the growth was 21.5%.

`CN(C)CCNc1ccc2ncc(C#Cc3cncc(C(=O)Nc4ccc(CN5CCN(C)CC5)c(C(F)(F)F)c4)c3)n2n1`: the growth was -51.9% (active).

As to `CN1CCC[C@]2(C)[C@H]3CC[C@@H]4[C@@H]5[C@H]6OC[C@@]5(CCC6(C)C)CC[C@@]4(C)[C@]3(C)CC[C@H]2C1(C)C`, the growth was 8.03% (active).

As to `COc1ccccc1/C=C/C(=O)c1nnn(-c2ccc(F)cc2)c1C`, the growth is 7.51% (active).

As to `CC(C)[C@H]1c2[nH]c3ccccc3c2C[C@H]2C(=O)N(CCCCCCC(=O)NO)CC(=O)N12`, the growth is 59.5%.

With `COC(=O)CCCNCCCn1ccc2cc(NCc3cccc(-c4ccccc4)c3C)ccc21`, the growth is 56.9%.

Turning to `C=C(C=O)[C@@H]1CC[C@]2(C(=O)O)CC[C@]3(C)C(CC[C@@H]4[C@@](C)(CCC#N)[C@H](C(=C)C=O)CC[C@]43C)[C@@H]12` (stereo not given in full), the growth was 14.3%.

On to `CC1(C)CC[C@]23CC[C@]4(C)[C@H](CC[C@@H]5[C@@]6(C)CC[C@H](NCO)C(C)(C)[C@@H]6CC[C@]54C)[C@H]2[C@H]1OC3`, for which the growth is 1.96% (active).

Take `O=C1/C(=C/C=C/c2ccco2)SC(=S)N1Cc1ccccc1`: the growth is 28.4%.

Turning to `COc1ccc(/C=N/NC(=O)c2c(N)nn(C)c2Nc2ccccc2)cc1Oc1ccccc1`, the growth is 75.3%.

Take `Cc1[nH]c(C(=O)Nc2ccc(S(=O)(=O)N3CCCCC3)cc2OCCOCCOCCOCCOCCOCCOCCOCCOCCOc2cc(S(=O)(=O)N3CCCCC3)ccc2NC(=O)c2[nH]c(C)c3c2CCCCC3=O)c2c1C(=O)CCCC2`: the growth was 11%.

With `COc1ccc(C(=NNS(=O)(=O)c2ccc(C)cc2)c2ccccc2)cc1OC`, the growth was 91.4%.

Turning to `CNC(=O)c1cc(Oc2ccc3c(c2)sc2nc(-c4ccc(N(C)C)cc4)cn23)ccn1`, the growth was 11.2%.

As to `CN1CCN(Cc2ccc(/C=N/Nc3ccnc4cc(Cl)ccc34)cc2)CC1`, the growth is 54.7%.

As for `O=C1Nc2ccccc2/C1=N\c1nnc(-c2ccccc2)o1`, the growth is 66.3%.

In the case of `COc1ccc2c(c1)C=CC1(O2)Oc2ccc(OC)cc2C=C1C` (stereo not given), the growth was 12.1%.

Turning to `Cn1cc(-c2nn3cc(-c4ccncc4)nc3s2)c2cc(Br)ccc21`, the growth was 26.2%.

In the case of `C#Cc1nc(/C=C/CCCCCCC(=O)NO)cs1`, the growth is 48%.

On to `CC[C@]12CC(C(=O)OC)=C3Nc4ccccc4[C@@]34CCN(C14)[C@@H]1c3cc4c(cc3O[C@@H]1[C@H]2O)NC1=C(C(=O)OC)C[C@@]2(CC)C3N(CC[C@@]143)C[C@H]1O[C@H]12` (stereo not given in full), for which the growth is 4.36% (active).

As for `O=C(CCCCCCN1CC(=O)N2[C@@H](C3CC3)c3[nH]c4ccccc4c3C[C@H]2C1=O)NO`, the growth was 39.9%.
